Among all 3,200 compounds or so, about 300 (9.4%) showed activity. Only a selection was taken, and actives are over-represented in it overall.
Tested on: A673/TR/shEF
Experiment: cell viability (LOESS-normalised, relative to median of negative controls) (log2 ratio); higher = more viable cells (less compound effect), active = hit call of the paper (over 3 MAD below the median)
Conditions: treatment time: 72 h
Method in brief: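 A673/TR/shEF Ewing sarcoma cells were plated at 1,500 per well in 384-well plates and cultured with or without doxycycline, added 24 h before compounds, to induce EWS-FLI1 shRNA knockdown. Library compounds at two or more concentrations, alongside DMSO controls, were applied for three days. Cell viability was measured by CellTiter-Glo luminescence on an Envision reader. Readings were LOESS-corrected per plate, divided by the median of negative controls and log2-transformed, and hits were wells lying at least three median absolute deviations from the median of all screened wells.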

[1] = 0.25 µM, library screen: screen1, EWS-FLI1 expression: high (no doxycycline)
[2] = 0.25 µM, library screen: screen1, EWS-FLI1 expression: low (doxycycline-induced shRNA knockdown)
[3] = 0.25 µM, library screen: screen2, EWS-FLI1 expression: high (no doxycycline)
[4] = 0.25 µM, library screen: screen2, EWS-FLI1 expression: low (doxycycline-induced shRNA knockdown)
[5] = 2.5 µM, library screen: screen1, EWS-FLI1 expression: high (no doxycycline)
[6] = 2.5 µM, library screen: screen1, EWS-FLI1 expression: low (doxycycline-induced shRNA knockdown)
[7] = 2.5 µM, library screen: screen2, EWS-FLI1 expression: high (no doxycycline)
[8] = 2.5 µM, library screen: screen2, EWS-FLI1 expression: low (doxycycline-induced shRNA knockdown)

Measured: cell viability (log2)

C[C@@]12C(=O)OC(=O)[C@]1(C)[C@H]1CC[C@@H]2O1
inactive: 0.025 µM, library screen: screen1, EWS-FLI1 expression: high (no doxycycline) 0.0446 | 0.025 µM, library screen: screen1, EWS-FLI1 expression: low (doxycycline-induced shRNA knockdown) 0.00348 | [1] 0.0474 | [2] -0.0807 | [3] 0.254 | [4] 0.0884 | [5] 0.0534 | [6] 0.0478 | [7] 0.0871 | [8] 0.00613 | 25 µM, library screen: screen1, EWS-FLI1 expression: high (no doxycycline) 0.0285 | 25 µM, library screen: screen1, EWS-FLI1 expression: low (doxycycline-induced shRNA knockdown) -0.0214

N[C@@]1(C(=O)O)CC[C@@H](C(=O)O)C1
inactive: [3] 0.102 | [4] 0.109 | [7] 0.101 | [8] 0.133

S=C(NC1CCCCC1)N1CCC(c2cnc[nH]2)CC1
inactive: [3] 0.127 | [4] 0.0827 | [7] 0.121 | [8] 0.058

CCC(C)c1cnc(CC(C)C)c(=O)n1O (stereo not given)
inactive: [1] 0.088 | [2] 0.0724 | [5] 0.0675 | [6] 0.0404

CCOC(=O)c1cncn1C(C)c1ccccc1 (stereo not given)
inactive: 0.103 µM, library screen: screen3, EWS-FLI1 expression: high (no doxycycline) 0.148 | 0.103 µM, library screen: screen3, EWS-FLI1 expression: low (doxycycline-induced shRNA knockdown) 0.103 | 0.308 µM, library screen: screen3, EWS-FLI1 expression: high (no doxycycline) 0.128 | 0.308 µM, library screen: screen3, EWS-FLI1 expression: low (doxycycline-induced shRNA knockdown) 0.0765 | 0.926 µM, library screen: screen3, EWS-FLI1 expression: high (no doxycycline) 0.0647 | 0.926 µM, library screen: screen3, EWS-FLI1 expression: low (doxycycline-induced shRNA knockdown) 0.0966 | 2.8 µM, library screen: screen3, EWS-FLI1 expression: high (no doxycycline) 0.203 | 2.8 µM, library screen: screen3, EWS-FLI1 expression: low (doxycycline-induced shRNA knockdown) 0.0919 | 8.3 µM, library screen: screen3, EWS-FLI1 expression: high (no doxycycline) 0.131 | 8.3 µM, library screen: screen3, EWS-FLI1 expression: low (doxycycline-induced shRNA knockdown) 0.046 | 25 µM, library screen: screen3, EWS-FLI1 expression: high (no doxycycline) 0.154 | 25 µM, library screen: screen3, EWS-FLI1 expression: low (doxycycline-induced shRNA knockdown) 0.157

N#C/C(=C\c1cccc(O)c1)C(=O)O
inactive: [1] 0.0765 | [2] 0.115 | [5] 0.0856 | [6] 0.0942

COc1cc2c(cc1O)CCNC2C (stereo not given)
inactive: [1] -0.0405 | [2] -0.0233 | [5] 0.0226 | [6] 0.0664

CC[C@H]1CN2CCc3cc(OC)c(OC)cc3[C@@H]2C[C@@H]1C[C@H]1NCCc2cc(OC)c(OC)cc21
inactive: 0.025 µM, library screen: screen2, EWS-FLI1 expression: high (no doxycycline) 0.187 | 0.025 µM, library screen: screen2, EWS-FLI1 expression: low (doxycycline-induced shRNA knockdown) 0.0478 | [1] 0.11 | [2] 0.116
active: [3] -0.895 | [4] -0.442 | [5] -1.08 | [6] -0.152 | [7] -2.19 | [8] -1.21 | 25 µM, library screen: screen2, EWS-FLI1 expression: high (no doxycycline) -2.91 | 25 µM, library screen: screen2, EWS-FLI1 expression: low (doxycycline-induced shRNA knockdown) -1.84

COc1cc2c(cc1OC)C(C)NCC2 (stereo not given)
inactive: [1] 0.121 | [2] 0.123 | [5] 0.193 | [6] 0.143

Clc1ccc(Cl)cc1
inactive: [1] 0.0995 | [2] 0.0885 | [5] 0.0618 | [6] 0.0905

CC(=O)OCC1=C(C(=O)O)N2C(=O)[C@@H](NC(=O)CCCC(N)C(=O)O)C2SC1 (stereo not given in full)
inactive: [1] 0.128 | [2] 0.143 | [5] 0.14 | [6] -0.0301

COC1C(O)C(O[C@H]2CC[C@]3(C=O)C4C(CC[C@]3(O)C2)[C@@]2(O)CC[C@H](C3=CC(=O)OC3)[C@@]2(C)C[C@H]4OC(C)=O)OC(C)C1OC(C)=O (stereo not given in full)
inactive: [1] 0.109 | [2] 0.146 | [5] 0.0847 | [6] 0.082

C[C@]12C=CC(=O)C=C1CC[C@@H]1[C@@H]2CC[C@]2(C)C(=O)CC[C@@H]12
inactive: [1] 0.0143 | [2] 0.0386 | [5] -0.0049 | [6] 0.0547

C=CCC1(C(C)CCC)C(=O)NC(=S)NC1=O (stereo not given)
inactive: [1] 0.103 | [2] 0.0758 | [5] 0.146 | [6] 0.0138

CC1C2Cc3ccc(O)cc3C1(C)CCN2CC1CC1 (stereo not given)
inactive: [3] 0.105 | [4] 0.104 | [7] 0.153 | [8] 0.0285

COc1ccc(C[C@H]2NC[C@H](O)[C@H]2OC(C)=O)cc1
active: [1] -0.49 | [2] -0.228 | [5] -2.24 | [6] -1.04

COc1cc2c(cc1OC)[C@@]13CCN4CC5=CCO[C@H]6CC(=O)N2[C@H]1[C@H]6[C@H]5C[C@H]43
inactive: [1] 0.0057 | [2] 0.0368 | [5] 0.098 | [6] -0.0757

CC[C@@H](C)C(=O)O[C@H]1[C@H](O)[C@H]2[C@@H](CN3C[C@@H](C)CC[C@H]3[C@@]2(C)O)[C@@H]2C[C@]34O[C@]5(O)[C@@H](OC(=O)[C@@](C)(O)CC)CC[C@@]3(C)[C@@H]5[C@@H](OC(C)=O)[C@@H](OC(C)=O)[C@H]4[C@@]21O
inactive: [1] -0.0817 | [2] -0.0114 | [5] 0.16 | [6] -0.013

Nc1ncnc2c1ncn2C1OC2COP(O)(=S)OC2C1O (stereo not given)
inactive: [3] 0.0926 | [4] 0.132 | [7] 0.0861 | [8] 0.0676

Source: the supplement of paper PMC6089552
